Screens as filed in PubChem BioAssay.
This is a sample that favours compounds with a hit; in the whole collection about 3.5% have one here.
MITF inh – inhibitors of human MITF; AlphaScreen MITF homodimerization, bead proximity signal; inhibition, % at 2.6 µM; 650,000 tested, 0.91% active; AID 1259374; in the data active means inhibition above about 50%;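 further: 0% = vehicle wells with protein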
Target sequence (O75030 whole entry, looked up): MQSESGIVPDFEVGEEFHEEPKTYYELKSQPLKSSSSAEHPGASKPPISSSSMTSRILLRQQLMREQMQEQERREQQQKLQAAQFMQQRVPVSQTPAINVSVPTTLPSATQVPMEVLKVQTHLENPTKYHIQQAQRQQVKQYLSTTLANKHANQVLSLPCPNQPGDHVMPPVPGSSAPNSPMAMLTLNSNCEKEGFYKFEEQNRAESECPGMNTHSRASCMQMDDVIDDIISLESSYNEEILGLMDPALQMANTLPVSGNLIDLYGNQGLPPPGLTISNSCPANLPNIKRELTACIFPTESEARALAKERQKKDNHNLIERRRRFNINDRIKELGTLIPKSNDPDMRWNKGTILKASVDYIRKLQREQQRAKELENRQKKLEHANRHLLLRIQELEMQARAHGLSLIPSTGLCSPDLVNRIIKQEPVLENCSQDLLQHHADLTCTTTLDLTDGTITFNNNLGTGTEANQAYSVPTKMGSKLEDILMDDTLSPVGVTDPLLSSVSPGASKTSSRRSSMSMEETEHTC
GPR151 activ – activates the human receptor GPR151; Q8TDV0; PathHunter beta-arrestin GPR151 cells, luminescence; activation, % at 11.2 µM; 650,000 tested, 1% active; AID 1508602; in the data active means activation above about 4.9%;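 further: 0% = median of compound wells and 100% = cells with positive control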
TEAD-YAP inh – TEAD-YAP interaction inhibition. 640,000 tested, 1.4% active. HEK-TIYL cells, TEAD-Gal4/YAP UAS-luciferase luminescence. AID 1259422. inhibition, % at 9.12 µM; in the data active means inhibition above about 32%;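 further: 0% = median of test compound wells and 100% = reference inhibitor wells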
FBW7 act – human FBW7 E3 ligase activation, primary screen; Q969H0; AlphaScreen FBW7–phospho-cyclin E peptide binding, activator screen; normalized activity (activation), % at 26.1 µM; 650,000 tested, 0.13% active; AID 1259310; in the data active means normalized activity above about 1.9%;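 further: purified mutant Fbw7 with reduced substrate affinity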
* = called active by the depositor.

SMILES	MITF inh	GPR151 activ	TEAD-YAP inh	FBW7 act
Cc1ccc(NC(=O)CN(C)C(=O)CCl)cc1	4.2	-1.0	62.7*	0.1
Cc1cc2nc(-c3cc(N)ccc3O)oc2cc1C	5.8	-8.2	64.6*	-0.1
CON(C)C(=O)Cn1nc(C)n2c(cc3ccsc32)c1=O	7.7	-0.3	-5.0	-0.1
COc1cc(/C=C2\SC(=Nc3ccccc3OC)NC2=O)ccc1O	2.4	-1.9	56.8*	0.5
O=C(Nc1ccc(Oc2ccccc2)cc1)c1ccc2c(=O)n(-c3cccc(C(F)(F)F)c3)c(=S)[nH]c2c1	-6.2	-0.2	-0.8	0.0
COc1ccccc1N1CCN(C(=O)c2cccc(Br)c2)CC1	19.4	-0.5	36.1*	0.0
COCCCNC(=O)c1cc2c(=O)n3cccc(C)c3nc2n1C	9.5	2.1	55.9*	0.0
N=C1/C(=C/c2cn(Cc3ccc4c(c3)OCO4)c3ccccc23)C(=O)N=C2SC=CN12	7.4	2.1	12.4	0.0
C=CCN(CC=C)Cc1cc(O)c(CN(CC=C)CC=C)cc1O	53.2*	0.4	-7.7	0.0
CCOC(=O)c1c(C)[nH]c(C(=O)C(C)Nc2ccc(OC)c(OC)c2)c1C (stereo unspecified)	42.0	-2.4	43.4*	-0.1
Cc1ncn(-c2ccc(Nc3ncc(Br)c(-c4cnn(C)c4)n3)cc2)n1	11.9	-1.7	68.7*	-0.1
O=C1c2cccc(N3CCCC(C(=O)N4CCC[C@H]4CO)C3)c2C(=O)N1C1CCCC1 (stereo partly specified)	4.1	1.7	-30.9	0.1
Cc1nc2nc(-c3ccc(Cl)cc3Cl)nn2c(C)c1CCC(=O)O	1.8	0.1	80.2*	-0.2
COCCn1c(SCC(=O)c2cc(OC)ccc2OC)nnc1C(C)C	2.1	-0.5	-5.5	-0.1
CC1(C)CC(=O)c2c(-c3ccc(Br)cc3)n[nH]c2C1	2.3	1.4	-50.7	0.8
CN(c1cccc(NS(=O)(=O)c2ccc3ccccc3c2)c1)S(C)(=O)=O	-0.3	-0.4	5.1	-0.1
CC(C)NCC(O)CNC(C)C1COc2ccccc2O1 (stereo unspecified)	-2.7	2.5	-1.0	0.0
CC(=O)Nc1ccc(Nc2nc(Nc3nc4ccccc4n3C)nc3c2ncn3-c2ccsc2)cc1	6.8	0.1	43.1*	-0.1
Cc1cc(NC(=O)Cn2c3c(c4ccccc42)CCC3)no1	11.3	1.7	57.4*	0.3
N#Cc1cc2cc3c(cc2nc1NCCCNC(=O)c1ccc(Cl)cc1)OCO3	-4.4	0.5	-16.1	-0.1
CCC(C(=O)O)N1C(=O)/C(=C\c2ccco2)SC1=S (stereo unspecified)	59.3*	0.9	-6.2	-0.1
O=C(CSc1nnc2ccc(-c3ccc(Cl)cc3)nn12)N1CCCc2ccccc21	5.2	-0.5	-2.8	0.1
COc1ccc(CCNC(=O)CC(C)=O)cc1OC	1.0	2.6	2.5	-0.1
CN(C)c1ccc(/C=N\NC(=O)CN2CCN(Cc3ccccc3)CC2)cc1	-4.3	0.6	4.6	0.2
CCOC(=O)CNS(=O)(=O)c1cc(-c2nnc(Nc3ccc(Cl)c(Cl)c3)c3ccccc23)ccc1C	6.0	-0.4	0.7	2.2*
SMILES	MITF inh	GPR151 activ	TEAD-YAP inh	FBW7 act
Cc1c(C)c(O)c2c(c1O)C(=O)c1ccccc1C2=O	5.4	1.0	10.7	0.1
O=C(Nc1ccc(-c2nc3cc(NC(=O)c4ccco4)ccc3o2)cc1)c1ccco1	9.8	0.6	-23.5	0.2
Cc1c(Cl)cccc1-n1ncnc1-c1cccnc1	-9.2	0.1	6.9	-0.1
c1nc(Nc2ccc(N3CCOCC3)cc2)c2[nH]c(NCCN3CCOCC3)nc2n1	15.5	-1.7	7.2	-0.2
CC1CCc2c(sc(NC(=O)c3ccco3)c2C(=O)O)C1 (stereo unspecified)	-5.9	-2.3	33.3*	0.1
COc1ccc(-c2cncc3ccc(C(=O)N[C@H](C)c4ccccc4)nc23)cc1	14.7	1.5	60.9*	0.5
CNS(=O)(=O)c1cccc(C(=O)OCC(=O)c2cc(C)n(CC3CCCO3)c2C)c1 (stereo unspecified)	-10.2	0.5	56.9*	-0.1
Fc1cccc(-c2cnc3c(Nc4ccc5[nH]ccc5c4)nccn23)c1	-22.5	-2.6	13.0	0.4
Cn1c(/C=C/c2ccccc2)nc2ccccc21	-2.3	-11.4	93.2*	0.0
Oc1c(C(Nc2ccccn2)c2ccc(Br)cc2)ccc2cccnc12 (stereo unspecified)	14.3	1.5	83.6*	-0.4
CC(=O)c1cccc(-c2nc(NCCN3CCOCC3)c3ncn(-c4ccsc4)c3n2)c1	10.1	2.5	58.5*	0.0
CC1=C(C(=O)Nc2ccccc2)C(c2ccco2)C(C#N)=C(SCC(=O)Nc2ccc(C)c(Cl)c2)N1 (stereo unspecified)	21.8	1.6	15.2	0.1
CC(=O)Nc1cc(-c2ccnc(N)n2)ccc1NC(=O)COc1cccc(C)c1	1.1	0.0	18.4	0.0
CC1(C2CCN(Cc3cc4c(cc3Cl)OCO4)CC2)NC(=O)NC1=O (stereo unspecified)	4.5	0.9	-1.6	0.2
Cc1ccc(N2C(=O)c3ccccc3C2O)nc1 (stereo unspecified)	-0.5	-6.2	78.0*	-0.3
O=C(c1ccccc1)c1ccc2nc(-c3ccc(NC(=O)c4ccccc4Cl)cc3)[nH]c2c1	-0.7	-0.7	-28.6	0.1
C#CCNC(=O)c1c(C(F)(F)F)nc2c(OC)cccn12	2.7	0.2	8.0	-0.6
c1ccc(-c2ccc(N3CCCCCC3)nn2)cc1	-2.0	-6.2	93.1*	0.1
NNC(=O)c1cc(-c2ccccc2)n(-c2ccccc2)n1	-16.8	-0.8	-0.7	-0.1
Fc1ccccc1CSc1nnnn1-c1ccc2c(c1)OCO2	5.7	3.2	-6.7	0.1
O=C1NC(=Nc2ccc(O)cc2)S/C1=C\c1ccccc1F	-12.5	1.4	43.2*	0.0
Cc1ccc2[nH]c(=O)c(CN(CCO)S(=O)(=O)c3cccc4nsnc34)cc2c1	11.2	1.8	48.1*	0.0
CCCCOc1ccccc1NC(=O)Cn1c(-c2nonc2N)nc2ccccc21	-4.5	-0.6	54.5*	0.3
O=C(CCc1ccccc1)Oc1ccc(NC2=NS(=O)(=O)c3ccccc32)cc1	11.9	-1.5	3.5	0.0
Cc1ccc(/C(C#N)=C\c2ccc3c(c2)OCCO3)cc1	-7.0	-4.1	56.3*	0.4
O=C(CN1CCC(N2CCCCC2)CC1)NC(c1ccccc1)c1ccccc1	14.3	0.2	-5.9	-0.1
CC(C)CC(=O)Nc1nc2ccc(S(=O)(=O)N3CCCCC3)cc2s1	-0.4	0.6	51.9*	-0.1
CCn1c(Cc2ccccc2)nnc1SCC(=O)NC(C)(C)C	-1.8	1.6	-16.7	-0.1
COC(=O)C1=CN(CCc2ccccc2)C=C(C(=O)OC)C1c1cc(OC)c(OC)c(OC)c1	10.7	-0.9	2.0	2.6*
